Source: PubChem BioAssay
HepG2 viability = HepG2 cytotoxicity, counter-screen for TGF-b inhibitors; HepG2 CAGA-GFP viability, ATP luminescence, 18 h; Potency, µM (top dose mostly 46.1 µM), without a hit: top-dose activity change, negative = cytotoxicity, usual class: cytotoxic; hit rate 0.76% among 410,000; AID 588856
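HepG2 CAGA-GFP cells (1000/well, DMEM with 1% FBS) received compound, then TGF-beta at 500 pg/mL final, and were incubated 18 hours at 37 degrees C. Viability was read by CellTiter-Glo luminescence. Media-only wells were set as complete cell-killing and DMSO as no toxicity.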
DT40 TDP1 no CPT = qHTS for Inhibitors of human tyrosyl-DNA phosphodiesterase 1 (TDP1): qHTS in cells in absence of CPT; hit rate 15% among 420,000; Potency, µM (doses to about 46.2 µM), inactives show at the top dose activity change, negative = growth inhibition, most hits filed as inhibitors; AID 686978, 2013; DT40 Tdp1-/- hTDP1 cells, no CPT, ATP luminescence, 48 h; also: % is scaled to controls: 0 for no effect and ±100 for the full control effect; nearly all actives have a fitted effect of over 55% in size
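Chicken DT40 Tdp1-/- cells complemented with human TDP1, screened without camptothecin (DMSO vehicle only), 400 cells/well. Compounds pin-transferred, cells incubated at 37 °C for at least 48 hr. Growth read as ATP-dependent luminescence (CellTiter-Glo, 30 min at RT).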
HT1080NT lethal = kills 2HG-producing HT-1080-NT fibrosarcoma cells; hit rate 1.6% among 360,000; Potency, µM (series often up to 46.1 µM), without a hit: at the top dose activity, negative = less viability, usual class: cytotoxic; HT-1080-NT fibrosarcoma viability, CellTiter-Glo ATP luminescence, 48 h; AID 686970;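 also: NT is the 2HG producing partner of a matched IDH1 knockdown line; 0% = DMSO-treated cells and -100% = media-only wells without cells; nearly all actives have a fitted effect of over 55% in size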
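Viability of the 2HG-overproducing fibrosarcoma line after 48 hours of compound exposure at 37 degrees C was determined by luminescence with CellTiter-Glo, and concentration-effect curves were then fitted and categorized.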
TGFb inhibitor = blocks TGF-b signaling | HepG2 CAGA-GFP TGF-b/SMAD3 reporter, GFP fluorescence, 18 h; TGF-beta stimulated, 500 pg/mL final | Potency, µM (titrated, usually from 46.1 µM), for the others: at the highest dose activity, negative = inhibition, actives largely listed as inhibitors | hit rate 1.2% among 410,000 | AID 588855; also: % is scaled to controls: 0 for no effect and ±100 for the full control effect; nearly all actives have a fitted effect of over 65% in size
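HEPG2 CAGA-GFP, 1000 cells/well; 2 h settle, 37 C; cpd via pin tool; TGF-b 500 pg/mL final; 18 h, 37 C; GFP imaging ex488/em500-530; %Activity normalised to -TGF-b and +DMSO controls; CRC fit, curve class.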
HT1080 IDH1KD tx = kills HT-1080 cells with IDH1 knockdown. HT-1080 IDH1 knockdown viability, ATP luminescence, 48 h. Potency, µM (doses to about 46.1 µM), without a hit: at the highest dose activity, negative = toxicity, actives largely listed as cytotoxic. hit rate 2% among 360,000. AID 686971;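 also: 0% = DMSO wells and -100% = cell-free medium wells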
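In this qHTS, HT-1080 cells depleted of IDH1 are exposed for 48 h at 37 °C to compound titrations. Toxicity is scored from CellTiter-Glo luminescence, with DMSO as full viability and medium alone as none.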
DT40 TDP1 CPT = DT40-hTDP1 cell growth loss with CPT; chicken DT40 Tdp1-/-;hTDP1 cells + 20 nM CPT, ATP luminescence, 48 h; Potency, µM (doses to about 46.2 µM), without a hit: top-dose activity change, negative = growth inhibition, usual class: inhibitors; hit rate 12% among 420,000; also: % is scaled to controls: 0 for no effect and ±100 for the full control effect; nearly all actives have a fitted effect of over 55% in size
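Cell growth measured by CellTiter-Glo luminescence after a minimum 48 h, 37 C compound exposure with 20 nM CPT in Tdp1-knockout DT40 cells stably expressing hTDP1, seeded 400/well; qHTS titration format.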
Active calls of the source: *; ? = inconclusive; nt = not tested or not shown; [ ] = dose if it differs, or a comment. The list is not random: actives were taken first. Their share in the collection is about 17%. Calls follow the shape of the dose curve; as a rule, active = well fitted curve in the direction sought with a large enough effect; inconclusive = small, poorly fitted or top-dose-only effect, or another doubt; inactive = no such curve, though single readings can be large; an effect the other way counts as inactive or inconclusive. Potency is read from the fitted curve at half-maximal effect.

SMILES	HepG2 viability	DT40 TDP1 no CPT	HT1080NT lethal	TGFb inhibitor	HT1080 IDH1KD tx	DT40 TDP1 CPT
CCSc1nc2ccccc2c(=O)n1Cc1ccc(F)cc1	7%	-27%	1%	-2%	-21%	0%
Cc1ccc(N=C2NC(=O)/C(=C\c3ccc(C)s3)S2)cc1	3%	?	28%	22%	29%	-16%
CN1OC[C@@H]2CN(C(=O)NC3CCCCC3)[C@H](c3ccc(N4CCCCC4)cc3)C[C@@H]21	0%	?	11%	3%	13%	1%
CCCCCCOC(=O)C[N+](C)(C)CCOC1CC2CCC1(C)C2(C)C (stereo not drawn)	-11%	?	-3%	0%	5%	?
Cc1cccc(Nc2nnc(SCC(=O)NC(=O)Nc3ccc4c(c3)OCCO4)s2)c1	-6%	?	23µM*	3%	?	?
Cn1c(=O)c2[nH]c(N3CCCCC3)nc2n(C)c1=O	1%	1%	4%	-6%	1%	21µM*
OC[C@@H]1CN(Cc2ccc(F)cc2)C[C@H](n2cnc3c(NCc4ccco4)ncnc32)O1	-14%	?	?	-3%	25%	-12%
CC(C)c1ccc(NC(=O)CCNS(=O)(=O)c2cc(Br)cnc2N)cc1	-23%	?	3%	-18%	?	16µM*
COc1ccc(-c2nc(-c3cccnc3)no2)cc1	12%	16µM*	13%	9%	12%	?
COCCN1C[C@@H](CO)O[C@@H](n2cnc3c(N4CCN(c5ccccc5)CC4)ncnc32)C1	-10%	?	8%	-5%	?	-17%
Cc1csc2c(N3CCN(C(=O)Nc4ccc(OC(F)(F)F)cc4)CC3)ncnc12	-11%	18µM*	?	?	?	10µM*
O=[N+]([O-])c1ccccc1S(=O)(=O)N1CCN(S(=O)(=O)c2ccc3c(c2)OCCO3)CC1	-16%	nt	nt	?	nt	nt
c1ccc2c(-c3[nH]ncc3CNCCCn3ncc4ccccc43)cccc2c1	-8%	12µM*	?	-16%	?	18µM*
O=C(COc1ccc(CNC[C@H]2O[C@@H](n3ccc(=O)[nH]c3=O)[C@H](O)[C@@H]2O)cc1)Nc1ccccn1	-6%	9%	12%	?	20%	0%
COc1cc(CNc2ccc3c(c2)CCC3)cc(OC)c1O	3%	-25%	0%[9.24 µM]	-3%	0%	-22%
CC(=O)Nc1ccc(N2C(C(C)=O)=NN(c3ccc(Cl)cc3)C2c2sccc2C)cc1 (stereo not drawn)	-30%	23µM*	?	?	7.9µM*	23µM*
CCCSc1nnc(CNC(=O)C23CC4CC(CC(C4)C2)C3)n1Cc1ccccc1	-9%	?	-2%	?	-12%	16µM*
O=C1CCN(Cc2ccccc2)CCN1[C@H](COc1ccccc1)Cc1ccccc1	-10%	21µM*	?	?	-18%	21µM*
Cc1ncc(CO)c(/C=N/NC(=O)c2ccoc2C)c1O	-20%	?	-5%	8%	-19%	?
CCOC(=O)c1c(NC(=O)CN2C(=O)NC3(CCCCC3C)C2=O)sc(C)c1C (stereo not drawn)	-18%	21µM*	-10%	4%	-5%	21µM*
Cc1ccc(-c2nc3ccccc3o2)cc1NC(=O)C(C)Oc1ccccc1 (stereo not drawn)	-11%	-14%	nt	-2%	nt	1%
O=C(COc1cccc(NC(=O)c2cccc([N+](=O)[O-])c2)c1)c1ccc(F)cc1	-56%	13µM*	-23%	-23%	?	?
Cn1nnnc1SCCCNCc1cc(Br)ccc1OCc1ccccc1F	-70%	16µM*	nt	?	nt	16µM*
CCn1c(SCC(=O)NCc2ccco2)nnc1-c1cccc(N(C)C)c1	11%	?	nt	3%	nt	-31%
CN(C)/C=C(\C#N)C(N)=C(C#N)C#N	5%	0%	1%	16%	1%	1%
CCOC(=O)C1=CNS(=O)(=O)NC1CCc1ccccc1 (stereo not drawn)	-2%	23µM*	-1%	8%	0%	?
COC(=O)c1scc(-c2ccc(C)cc2)c1S(=O)(=O)N1CCN(c2ccccc2)CC1	-3%	9.2µM*	nt	?	nt	12µM*
COC(=O)C1=CN(c2c(C)cc(C)cc2C)C(N)=C(C#N)C1c1ccccc1 (stereo not drawn)	nt	?	-29%	nt	-29%	?
CC(NC(=O)CCC(=O)c1ccc(F)cc1)C1CC2CCC1C2 (stereo not drawn)	-4%	?	-3%	-7%	3%	-8%
CCOC(=O)c1cnc(-n2nc(C)cc2C)nc1NCCc1ccccc1	-7%	5.2µM*	11%	-6%	5%	6.5µM*
